Our source for the Potency values is PubChem BioAssay (NCATS).

Records with an inconclusive call do not appear. Calls of active or inactive are those of the source. The call rests on the fitted dose curve; in most records, active means well fitted cell-killing curve with a large enough effect; inconclusive means small, poorly fitted or top-dose-only effect, or effect the other way; inactive means no such curve, though single readings can be large or run the other way.
Potency means the concentration at half of the fitted maximal effect.

The experiment in a line: Viability qHTS for spleen associated tyrosine kinase inhibitor (SYKi) drug resistant MV4-11 cells (AID 1963824). Further: nearly all actives have a fitted effect of over 35% in size. Particulars: SYKi-resistant MV4-11 viability, CellTiter-Glo, 72 h; series mostly up to 45 µM. Put shortly:
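SYK-inhibitor-resistant MV4-11 AML cells were seeded at 500 per well onto compound and cultured 72 hours (37 °C, 5% CO2). CellTiter-Glo was then added, and after 10 min at room temperature, luminescence gave viability.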
For orientation: Quantitative high-throughput screening tests each substance at several concentrations.
For `C[C@@H]1C[C@H](O[C@@H]2O[C@H](CO[C@@H]3OC[C@](O)(CO)[C@H]3O)[C@@H](O)[C@H](O)[C@H]2O)CC(C)(C)[C@H]1/C=C/[C@@H](C)O`, the Potency result was “inactive”. The result for `COc1cc(C(C)=O)ccc1O[C@@H]1O[C@H](CO)[C@@H](O)[C@H](O)[C@H]1O` reads “inactive”. The result for `COc1ccc(Oc2cc(C)c(-c3csc(NC(=O)c4ccncc4)n3)c(C)c2)cc1` reads 0.092 µM (active); that for `CC(C)n1cnc2c(-c3cnc(N)nc3)nc(N3CCOCC3)nc21`, 3.17 µM (active); that for `C=C[C@H]1[C@H](O[C@@H]2O[C@H](CO)[C@@H](O)[C@H](OC(=O)/C=C/c3ccc(O)c(OC)c3)[C@H]2O)OC=C2C(=O)OCC[C@]21O`, “inactive”.

As to `O=C(OC1CN2CCC1CC2)N1CCc2ccccc2C1c1ccccc1` (stereo unspecified), the Potency is 18.4 µM (active).

With `OC[C@H]1O[C@@H](O[C@H]2[C@H](OCc3ccccc3)O[C@H](CO[C@@H]3OC[C@@H](O)[C@H](O)[C@H]3O)[C@@H](O)[C@@H]2O)[C@H](O)[C@@H](O)[C@@H]1O`, the Potency result was “inactive”. The result for `Fc1ccc(C(c2ccc(F)cc2)N2CCN(C/C=C/c3ccccc3)CC2)cc1` reads 21.1 µM (active); that for `CNC(=O)c1cc(Oc2ccc(NC(=O)c3cccc(C(F)(F)F)c3)cc2)ccn1`, 11.6 µM (active). For the compound `CC(=O)N[C@H](Cc1c[nH]c2ccccc12)C(=O)OCc1cc(C(F)(F)F)cc(C(F)(F)F)c1`, the Potency is 23.1 µM (active). With `C/C(=C\C(=O)C(C)C1CCC2C3=C(CCC21C)C1(C)CCC(=O)C(C)(C)C1(O)CC3)C(C)(C)O` (stereo unspecified), the Potency was 10 µM (active).
